Among all 200,000 compounds or so, about 670 (0.34%) were called active. Cut-off read from the data, not from the text of the source: active = activation above about 22%; inactive = the rest. Only a selection was taken, and actives are over-represented in it overall.

Peroxisome proliferator-activated receptor gamma (Homo sapiens), sequence (P37231 whole entry, looked up, the tested form may be a part): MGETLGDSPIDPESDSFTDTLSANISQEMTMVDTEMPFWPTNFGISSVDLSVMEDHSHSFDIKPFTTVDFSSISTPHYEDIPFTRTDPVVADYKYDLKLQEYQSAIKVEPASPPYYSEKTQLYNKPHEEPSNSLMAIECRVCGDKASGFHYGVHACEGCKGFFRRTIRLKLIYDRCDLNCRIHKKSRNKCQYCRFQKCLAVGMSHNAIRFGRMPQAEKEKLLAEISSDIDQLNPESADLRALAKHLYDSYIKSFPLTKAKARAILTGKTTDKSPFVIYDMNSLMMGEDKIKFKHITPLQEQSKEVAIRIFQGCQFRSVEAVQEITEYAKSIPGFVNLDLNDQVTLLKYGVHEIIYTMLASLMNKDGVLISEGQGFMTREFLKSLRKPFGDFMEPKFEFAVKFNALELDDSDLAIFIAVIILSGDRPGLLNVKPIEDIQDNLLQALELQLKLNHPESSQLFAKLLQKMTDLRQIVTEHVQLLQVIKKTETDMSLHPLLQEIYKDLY

This assay has as its target Peroxisome proliferator-activated receptor gamma (Homo sapiens) (UniProt P37231). Nature of the assay: agonists of PPARg-SRC-2 recruitment, primary screen, biochemical, HTS (AID 1032).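 Note: 0% = vehicle and 100% = reference agonist.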 As to conditions: PPARgamma LBD-SRC-2 recruitment, at 8 µM, active compounds read high.
Regarding `COc1cc(C2C(C(=O)c3ccc(C)o3)=C(O)C(=O)N2Cc2cccnc2)ccc1O` (configuration not stated), the activation is -1.47% (inactive).
Under `O=C(N/N=C/c1ccc2c(c1)OCO2)C(=O)N1CCCC1` stands -5.72% (inactive).
Take `O=C(OCC1O[C@@H](OC(=O)c2cc(O)c(O)c(O)c2)[C@@H](OC(=O)c2cc(O)c(O)c(O)c2)[C@@H](OC(=O)c2cc(O)c(O)c(O)c2)[C@@H]1OC(=O)c1cc(O)c(O)c(O)c1)c1cc(O)c(O)c(O)c1` (some centres not stated): the activation is 27.6% (active).
Turning to `O=c1oc(/C=C/c2ccccc2)nc2ccccc12`, the activation is -0.23% (inactive).
With `CSc1ccccc1C(=O)NCc1ccccc1`, the activation is -5.42% (inactive).
As for `CCC(CC)C(=O)Nc1ccc(S(=O)(=O)Nc2nccs2)cc1`, the activation was -6.57% (inactive).
In the case of `O=C(CS(=O)(=O)c1ccccc1)Nc1ccc(S(=O)(=O)Nc2ccccn2)cc1`, the activation is -6.08% (inactive).
Under `C#CCOCCOCCOCCNc1nc(N2CCN(C(=O)C(Cc3ccc(O)cc3)n3cc(C(N)CC(C)C)nn3)CC2)nc(N2CCN(C(=O)C(Cc3ccc(O)cc3)n3cc(C(N)C(C)CC)nn3)CC2)n1` (configuration not stated) stands -8.91% (inactive).
The same measure for `CC(=O)Nc1ccc(S(=O)(=O)NC(C)C(=O)OCC(=O)NC2CCCC2)cc1` (configuration not stated): -3.44% (inactive); for `CCOC(=O)c1c(NC(=O)CNC2CCCc3ccccc32)sc(C(N)=O)c1C` (configuration not stated): 19.8% (inactive).
Consider `Cc1cccc(OC(=O)c2sc3ncn(C)c(=O)c3c2C)c1`, for which the activation was -5.78% (inactive).
`CN1CCN(CCC(=O)N/N=C/C=C2\N(C)c3ccccc3C2(C)C)CC1`: the activation was 10% (inactive).
As to `CCn1c(SCc2cc(=O)n3ccsc3n2)nc2ccccc21`, the activation was 2.48% (inactive).
As to `CCN(/N=C/c1ccc(N(C)C)cc1)c1nc2ccccc2[nH]1`, the activation is 23% (active).
The same measure for `CCOC(=O)N1CCN(C(=O)CSc2nc(C)nc3c2c(=O)n(C)c(=O)n3C)CC1`: -8.15% (inactive); for `c1ccc2sc(NN=C3CCCC3)nc2c1`: -0.8% (inactive).
Turning to `CC(=O)Oc1ccc2c(C)c(CC(C)O)c(=O)oc2c1` (configuration not stated), the activation is -8.79% (inactive).
Under `Fc1ccc(COc2cccc(-c3n[nH]c(=S)o3)c2)cc1` stands 44.9% (active); under `COc1ccc(CSc2nc(N3CCOCC3)c3c(c2C#N)CC(C)(C)OC3)cc1`, -5.06% (inactive); under `c1ccc(COc2nsnc2N2CCOCC2)cc1`, 7.85% (inactive).
As to `CCn1c(=O)cc(SCC(=O)NCc2ccc3c(c2)OCO3)c2ccccc21`, the activation is 36% (active).
The same measure for `COc1ccc(OCc2n[nH]c(=S)n2N)cc1`: 4.69% (inactive); for `CCOC(=O)C1CCN(C(=O)Cn2cc(C#N)c3ccccc32)CC1`: 3.64% (inactive).
As to `O=c1c2ccccc2c(-c2ccccc2)nn1Cc1ccccc1`, the activation is -3.47% (inactive).
For the compound `O=C(/C=C/c1ccc(Cl)cc1Cl)NCc1ccco1`, the activation is -0.42% (inactive).
Under `Cc1cccn2c(CN(C)C3CCCc4ccccc43)c(C(=O)N3CCOCC3)nc12` (configuration not stated) stands -1.89% (inactive); under `Cc1nc(-c2ccccc2)sc1C(=O)/C=C/c1ccccc1`, 13.4% (inactive).
Under `Cn1c(=O)cc(SCC(=O)N2CCN(C(=O)c3ccco3)CC2)c2ccccc21` stands 40.5% (active).
Under `O=C(/C=C/Nc1ccccc1OC(F)(F)F)C(F)(F)F` stands 1.89% (inactive); under `O=C(CSc1ncnc2c1nnn2Cc1ccc(F)cc1)NC1CCCC1`, 11.8% (inactive); under `O=C(c1nnc(-c2ccc(Cl)cc2)o1)C1CCCC1`, 5.05% (inactive).
On to `CSc1c(SCc2ccccc2)cnn(Cc2ccccc2)c1=O`, for which the activation was 28% (active).
For the compound `O=C(NCc1nnc(SCC(=O)N2CCC(Cc3ccccc3)CC2)o1)c1ccco1`, the activation is 0.71% (inactive).
The same measure for `COc1ccc(/C(O)=C2\C(=O)C(=O)N(Cc3ccco3)C2c2ccc(OC)cc2OC)cc1` (configuration not stated): 3.94% (inactive); for `COc1cc(C2C(C(=O)c3ccc(C)o3)=C(O)C(=O)N2CCc2ccccc2)ccc1O` (configuration not stated): 0.21% (inactive); for `Cc1cc(NC(=O)CSc2nnc(Nc3ccccc3F)s2)no1`: 0.38% (inactive).
For the compound `COc1ccc(NC(=O)CN(C)CC(=O)Nc2cccc(C(F)(F)F)c2)cc1`, the activation is -2.86% (inactive).
With `CCOC(=O)N1CCN(c2cc(C)c([N+](=O)[O-])cc2F)CC1`, the activation is -3.32% (inactive).
Under `Cc1cc(C)c2c(c1)cc(C)c1nnc(SCC(=O)Nc3cc(C)on3)n12` stands 26.5% (active); under `CCOC(=O)/C=c1\s/c(=C\c2ccc(C#N)cc2)c(=O)n1CC(=O)Nc1cccc(C)c1C`, 2.46% (inactive).
Under `N#Cc1ccc(-c2ccc(F)cc2)nc1Sc1ccccc1` stands 3.38% (inactive); under `Cc1ccc(-c2nc(C)sc2CC(=O)OCC(=O)Nc2c(F)cccc2F)cc1`, 5.36% (inactive).
Under `COc1cc(/C=C(/NC(=O)c2ccc(Cl)cc2Cl)C(=O)O)cc(OC)c1OC` stands 11.2% (inactive); under `COc1ccc(/C(O)=C2/C(=O)C(=O)N(c3nc(C)c(C)s3)C2c2ccco2)cc1` (configuration not stated), 22.7% (active); under `Cc1ccccc1-c1n[nH]c(=S)n1C`, 7.57% (inactive).
`CC1=NNC(=O)C1CCC(=O)N/N=C\c1ccc(Cl)c(Cl)c1` (configuration not stated): the activation is 6.93% (inactive).
The same measure for `N#Cc1c(-c2ccc(F)cc2)cc(C2CC2)nc1SCC(=O)c1cccs1`: 1.68% (inactive).
Turning to `Cc1ccc(CNC(=O)CC2Sc3ccccc3NC2=O)cc1` (configuration not stated), the activation was 0.66% (inactive).
The same measure for `Cn1ccc(=NC=C(C#N)C#N)c2ccccc21`: -3.24% (inactive); for `Cn1c(=O)cc(SCC(=O)N2CCCC2)c2cc(Cl)ccc21`: 61.1% (active).
In the case of `COC(=O)Cn1c(=NC(=O)c2cc(OC)c(OC)c(OC)c2)sc2cc(OC)ccc21`, the activation was -0.43% (inactive).
With `CCC(c1nnnn1C1CCCC1)N(Cc1cccs1)Cc1cc2cccc(C)c2[nH]c1=O` (configuration not stated), the activation was 7.3% (inactive).
The same measure for `Cc1ccc(-c2cc(C(=O)NCc3cn(C)nc3C)c3cc(Br)ccc3n2)cc1`: 37% (active); for `Cc1cccc(C(=O)OCC(=O)NCC(C)C)c1O`: 1.94% (inactive); for `CCC(C)(C)NC(=O)c1cc([N+](=O)[O-])ccc1N1CCCCC1`: 0.23% (inactive).
Under `CC1=NCCN1S(=O)(=O)c1cccc([N+](=O)[O-])c1` stands 0.1% (inactive); under `COC(=O)c1[nH]c2ccccc2c1NC(=O)CN1CCCc2ccccc21`, -0.25% (inactive).
Take `O=C(Nc1ccc(Cl)cc1)C1c2cccc[n+]2CC(=O)N1Cc1ccc2c(c1)OCO2` (configuration not stated): the activation was -2.95% (inactive).
In the case of `O=C(C1CCCO1)N1CCN(C(=S)Nc2cccc(Cl)c2)CC1` (configuration not stated), the activation is -4.23% (inactive).
The same measure for `Cc1cc(C(F)(F)F)n2ncc(-c3ccccc3)c2n1`: 6.32% (inactive); for `CC(=O)c1sc2nc(SCC(=O)N3CCCCC3)[nH]c(=O)c2c1C`: 27.8% (active).
The same measure for `CCOC(=O)N/N=C/c1cccnc1`: 3.1% (inactive); for `CCn1c(=O)cc(SCC(=O)NCCC2=CCCCC2)c2ccccc21`: 16.9% (inactive).
The same measure for `COc1ccc(CC(NC(C)=O)C(=O)NC2CCN(C(=O)c3ccc(OC)c(OC)c3)CC2)cc1OC` (configuration not stated): -1.68% (inactive); for `Cc1cccc2cc(CN(Cc3cccs3)C(c3nnnn3C3CCCC3)C(C)C)c(=O)[nH]c12` (configuration not stated): 2.09% (inactive); for `CN1CCN(S(=O)(=O)c2ccc(NC(=S)NC(=O)C3CC3)cc2)CC1`: 5.04% (inactive).
For the compound `COc1cc2c(cc1OC)C(C(C)C)=NC(C)(C)C2`, the activation is 4.08% (inactive).
Take `CCCOc1ccc(N/C=C/C(=O)C(C)(C)C)cc1`: the activation was -1.64% (inactive).
As for `O=C(Nc1ccncc1)c1ccccc1[N+](=O)[O-]`, the activation was -0.46% (inactive).
Regarding `O=C(Nc1ccccc1F)c1ccc(Cn2cc(Br)cn2)cc1`, the activation was -1.02% (inactive).
Under `COc1cccc2c1OCC(CN1CCN(C3CCCCC3)C(CCO)C1)=C2` (configuration not stated) stands 1.05% (inactive); under `O=C(Nn1cnnc1)c1ccc([N+](=O)[O-])cc1`, 8.86% (inactive).
Turning to `O=C(CSc1cccc2cccnc12)N/N=C/c1cccnc1`, the activation is 27.4% (active).
Turning to `O=C(Nc1ccc([N+](=O)[O-])cc1)C1CC12CCC2` (configuration not stated), the activation was 18.1% (inactive).
Under `COc1cc(OC)nc(N/N=C(\c2ccccc2)c2ccncc2)n1` stands -0.95% (inactive); under `CCSc1ccccc1C(=O)Nc1ccc2c(c1)OCO2`, 2.54% (inactive); under `CC1CCN(C(=S)NC2CC3CCC2C3)CC1` (configuration not stated), -1.7% (inactive).
Under `Cc1ccc(S(=O)(=O)NC(C(=O)N2CCOCCOCCOCCOCC2)c2ccccc2)cc1` (configuration not stated) stands 6.3% (inactive); under `Cc1cccc(-c2ncc(CN3CCC(CO)(CCCc4ccccc4)CC3)cn2)c1`, 5% (inactive).
Consider `COc1cc2c(cc1OC)C(Nc1ccc(S(N)(=O)=O)cc1)=NC(C)(C)C2`, for which the activation was 77.9% (active).
Under `O=C(NNc1ccccc1Cl)C(O)(c1cccc(C(F)(F)F)c1)c1cccc(C(F)(F)F)c1` stands 17.2% (inactive).
Under `CCCOc1ccc(C2C(C(=O)c3ccc(C)o3)=C(O)C(=O)N2CCCn2ccnc2)cc1` (configuration not stated) stands 22.1% (active).
The same measure for `CC(=O)N/N=C(\C)c1ccc(Br)cc1Br`: -4.44% (inactive); for `Cc1scc(C(=O)NNC(=S)NCc2ccccc2)c1C`: -7.7% (inactive); for `COCCn1c(SCC(=O)Nc2ccc3c(c2)CCC3)nc2ccccc2c1=O`: -3.24% (inactive).
For `O=C(c1ccc(F)cc1)N1CCC(n2nnc3ccccc32)CC1`, the activation is -10.4% (inactive).
Consider `CC(=O)n1c(C=Nc2ccccc2)c(O)c2ccccc21`, for which the activation is 18.1% (inactive).
Under `Cc1n[nH]c(=S)n1/N=C/c1ccc(Br)o1` stands 6.61% (inactive); under `Cc1cccc2cc(CN(Cc3ccc4c(c3)OCO4)Cc3nnnn3C3CCCC3)c(=O)[nH]c12`, 27.4% (active); under `CN(C)c1nccc(NCc2ccccc2)c1C#N`, 9.56% (inactive).
Regarding `NC(=NC(=O)c1ccccc1)N1CCOCC1`, the activation was 11.2% (inactive).
The same measure for `COc1cccc(/C=C2\SC(=N)N(c3ccc(F)cc3)C2=O)c1`: 3.36% (inactive).

The values above are taken from PubChem BioAssay AID1032 (The Scripps Research Institute Molecular Screening Center, 2008).
